# Most compounds without a hit are left out; they make up all but 1.3% or so of the library.
# TrxR1 substrate: is turned over as a substrate by rat TrxR1 | O89049 | purified TrxR1 substrate turnover, NADPH consumption readout | Potency, µM (top dose mostly 114 µM), for the others: at the top dose activity change, negative = substrate turnover | hit rate 0.01% among 390,000; also: potency is read from the fitted curve at half-maximal effect; % is scaled to controls: 0 for no effect and ±100 for the full control effect; nearly all actives have a fitted effect of over 50% in size
#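 Rat TrxR1, dispensed at 90 nM, was prereduced with 400 uM NADPH (final) for 5 min at ~22 deg C, then incubated with compound 15 min before 400 uM selenite. A first-read NADPH fluorescence drop versus no-compound background flagged substrates.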
# TrxR1 inh: blocks rat thioredoxin reductase 1; O89049; AID 588453; Potency, µM (top dose mostly 114 µM), for inactives: at the top dose activity change, negative = inhibition, actives largely listed as inhibitors; recombinant rTrxR1, NADPH fluorescence consumption, selenite substrate; hit rate 1% among 390,000; also: potency is read from the fitted curve at half-maximal effect; % is scaled to controls: 0 for no effect and ±100 for the full control effect; nearly all actives have a fitted effect of over 65% in size
#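 Rat TrxR1 (90 nM in the dispensed reagent) was pre-reduced with 400 uM NADPH for 5 min at room temperature, then incubated with compound for 15 min. After 400 uM selenite was added, NADPH fluorescence (Ex 340/Em 450 nm) was followed for 8 min.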
# PKM2 act: activators of human pyruvate kinase M2; P14618; purified PKM2, Kinase-Glo ATP luminescence, activation; response scale: 0% is enzyme alone, no compound; Potency, µM (titrated, usually from 57.5 µM), inactives show at the top dose activation, most hits filed as activators; hit rate 0.34% among 260,000; also: potency is read from the fitted curve at half-maximal effect; % is scaled to controls: 0 for no effect and ±100 for the full control effect; nearly all actives have a fitted effect of over 55% in size
# Target sequence (P14618 whole entry, looked up): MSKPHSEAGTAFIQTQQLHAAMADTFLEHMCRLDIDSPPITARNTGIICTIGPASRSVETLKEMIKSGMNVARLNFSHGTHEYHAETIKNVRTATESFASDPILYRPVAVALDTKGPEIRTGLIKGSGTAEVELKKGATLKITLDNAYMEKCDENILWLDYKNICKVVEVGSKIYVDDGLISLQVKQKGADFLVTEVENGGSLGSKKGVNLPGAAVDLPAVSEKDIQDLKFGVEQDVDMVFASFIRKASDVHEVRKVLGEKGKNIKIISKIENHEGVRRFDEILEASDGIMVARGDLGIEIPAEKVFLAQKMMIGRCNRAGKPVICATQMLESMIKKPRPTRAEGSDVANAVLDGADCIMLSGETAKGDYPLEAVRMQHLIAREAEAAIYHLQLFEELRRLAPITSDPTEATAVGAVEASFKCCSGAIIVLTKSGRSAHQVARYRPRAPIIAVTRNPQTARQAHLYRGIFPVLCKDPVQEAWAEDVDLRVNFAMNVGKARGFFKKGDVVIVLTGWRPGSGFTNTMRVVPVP
#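 Purified hPK-M2 (>95%) run at intermediate activity with 0.1 mM ADP and 0.5 mM PEP in 50 mM imidazole pH 7.2, KCl, MgCl2; 1 h room temperature. ATP formed read by Kinase-Glo luminescence; normalized to uninhibited and no-enzyme controls.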
# GALK inh: inhibitors of human galactokinase | P51570 | Potency, µM (titrated, usually from 57.5 µM), for the others: at the highest dose activity change, negative = inhibition, actives largely listed as inhibitors | AID 1868 | Purified GALK, Kinase-Glo residual ATP luminescence | hit rate 0.007% among 270,000; also: potency is read from the fitted curve at half-maximal effect; % is scaled to controls: 0 for no effect and ±100 for the full control effect
#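 Kinase-Glo Plus luminescence measured ATP left after a 1 h room-temperature reaction. The reaction used 5 nM GALK, 100 uM galactose and 35 uM ATP at pH 8.0 (20 mM HEPES, 5 mM MgCl2, 60 mM NaCl, 1 mM DTT, 0.01% BSA).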
# mIDH1 inhibitor: inhibitors of human mutant IDH1 R132H; O75874; IDH1-R132H enzyme, NADPH consumption, diaphorase/resazurin fluorescence; Potency, µM (top dose mostly 76.6 µM), without a hit: at the highest dose activity change, negative = inhibition, usual class: inhibitors; hit rate 0.093% among 390,000; AID 602179; also: potency is read from the fitted curve at half-maximal effect; % is scaled to controls: 0 for no effect and ±100 for the full control effect; nearly all actives have a fitted effect of over 65% in size
#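 IDH1-R132H (0.5 ug/mL) preincubated 30 min with compound, then NADPH (0.016 mM) and alpha-KG (2 mM) added; 80 min at RT, pH 7.5. Remaining NADPH coupled via diaphorase/resazurin to fluorescence (540/590 nm); concentration-response curves normalized to no-enzyme control.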
# Anesthetic bind: candidate novel general anesthetic via apoferritin binding; AID 485281; P02791; hit rate 0.074% among 350,000; Potency, µM (doses to about 77.5 µM), for the others: at the highest dose activity change, negative = displacement, most hits filed as inhibitors; apoferritin/1-aminoanthracene competitive binding, fluorescence; also: potency is read from the fitted curve at half-maximal effect; % is scaled to controls: 0 for no effect and ±100 for the full control effect; nearly all actives have a fitted effect of over 20% in size
# Target sequence (P02791 2-175 limits assumed): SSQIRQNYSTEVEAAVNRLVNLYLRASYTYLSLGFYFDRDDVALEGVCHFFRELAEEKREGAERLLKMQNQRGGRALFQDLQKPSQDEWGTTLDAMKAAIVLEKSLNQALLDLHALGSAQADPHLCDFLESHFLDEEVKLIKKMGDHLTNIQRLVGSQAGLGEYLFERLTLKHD
#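 Horse-spleen apoferritin (10 uM) was mixed with 50% saturated 1-aminoanthracene in PBS, exposed to compounds for 10 min at room temperature, and read for fluorescence (ex 380 nm, em 535 nm). Competitive displacement was fitted with a four-parameter Hill equation.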
# IDH1 autofl: autofluorescence interference, mutant IDH1 hit counter-screen; inhibition of signal, % at 51.2 µM; shares compounds with mIDH1 inhibitor; Resorufin detection reagent fluorescence interference, cell-free; 750 tested, under 10 active;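 also: 0% = wells with normal resorufin and full inhibition = wells lacking resorufin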
# WT IDH1 inh: inhibits human wild-type IDH1, mutant selectivity check. shares compounds with mIDH1 inhibitor. WT IDH1 enzyme, NADPH diaphorase/resazurin fluorescence. Potency, µM (top dose mostly 115 µM), inactives show at the top dose activity change, negative = inhibition, most hits filed as inhibitors. hit rate 9% among 750. AID 623995;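 also: potency is read from the fitted curve at half-maximal effect; 0% = full WT IDH1 enzyme control and full inhibition = no enzyme wells; nearly all actives have a fitted effect of over 55% in size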
# IDH1 R132H conf: mutant IDH1 (human) inhibition, confirmed | Potency, µM (series often up to 76.6 µM), without a hit: at the top dose activity change, negative = inhibition, hits mostly inhibitors | AID 624002 | hit rate 83% among 750 | shares compounds with mIDH1 inhibitor | IDH1 R132H enzyme, NADPH diaphorase/resazurin fluorescence; also: potency is read from the fitted curve at half-maximal effect; nearly all actives have a fitted effect of over 50% in size
# An asterisk follows results filed as active; ? = inconclusive; . = not tested or not shown; [ ] = remark or other dose. Calls follow the shape of the dose curve; as a rule, active = well fitted curve in the direction sought with a large enough effect; inconclusive = small, poorly fitted or top-dose-only effect, or another doubt; inactive = no such curve, though single readings can be large; an effect the other way counts as inactive or inconclusive.
SMILES,TrxR1 substrate,TrxR1 inh,PKM2 act,GALK inh,mIDH1 inhibitor,Anesthetic bind,IDH1 autofl,WT IDH1 inh,IDH1 R132H conf
COc1ccc(C2=Nn3c(nnc3-c3ccccc3OC)SC2)cc1OCC1CC1,-11.7%,-8.8%,.,.,.,.,-2.1,-1.0%,44.7µM*
O=C(O)c1ccc(Cl)c(S(=O)(=O)N(Cc2ccccc2)c2ccccc2)c1,4.4%,10.6%,-2.4%,-1.3%,?,1.7%,.,.,.
NS(=O)(=O)c1ccc(NS(=O)(=O)c2ccc(NC(=S)Nc3ccccc3)cc2)cc1,9.0%[57.1 µM],?,7.1%,-1.5%,-15.4%,4.0%,.,.,.
COc1ccc(CC(=O)Nc2ccc(S(=O)(=O)N3CCCC3)cc2)cc1OC,-5.4%,-0.3%,.,.,11.2%,.,.,.,.
CN(C)c1ccc(/C=C/c2ccnc3c(N)cccc23)cc1,-4.0%[0.0914 µM],-9.9%,.,.,.,.,.,.,.
CCOC(=O)c1c(NC(=O)COC(=O)Cc2ccccc2[N+](=O)[O-])sc(C(=O)N(C)C)c1C,-7.7%[57.1 µM],-7.4%[57.1 µM],.,.,0.0%,.,.,.,.
CCc1cccc2c(C(O)(c3c[nH]c4c(CC)cccc34)c3c[nH]c4c(CC)cccc34)c[nH]c12,2.9%,6.4%,.,.,.,.,.,.,.
CC(C)(C)OC(=O)N1CCC(c2cc(=O)n3[nH]cc(C(=O)Nc4ccc(F)c(Cl)c4)c3n2)CC1,3.1%,0.1%,1.0%,-10.2%,?,-6.0%,-7.7,?,10µM*
Cc1cccc(N2CCN(S(=O)(=O)c3ccc4c(c3)C(C(C)C)C(=O)N4)CC2)c1C (configuration not stated),-3.5%,27.9%,.,.,39.8µM*,-0.4%,3.3,6.0%,22.4µM*
Cc1ccc(C(C(=O)NC2CCCCC2)N(Cc2ccccc2)C(=O)Cc2c[nH]c3ccccc23)o1 (configuration not stated),-7.1%,-3.9%,0.7%,1.0%,?,0.9%,-6.0,8.6%,?
Cn1cnnc1Sc1ccc(C(=O)OCC(=O)Nc2ccccc2)cc1[N+](=O)[O-],-8.9%,?,-8.9%,0.3%,4.3%,1.8%,.,.,.
COC(=O)C[C@H]1c2cc(C(F)(F)F)ccc2S(=O)(=O)N1C(C)C,3.5%,8.2%,.,.,.,.,.,.,.
Cc1cc(C)n(-c2nc3ccccc3nc2N2CCN(S(=O)(=O)c3ccc4ccccc4c3)CC2)n1,67.0%,39.3%,2.1%,2.5%,5.9%,-6.9%,.,.,.
Cc1cc(Sc2ncnc(N)c2[N+](=O)[O-])ncn1,9.3%[57.1 µM],?,7.8%,0.8%,4.9%,-8.7%,.,.,.
Cc1cc(N(CCO)CCO)ccc1C(c1ccc(N(CCO)CCO)cc1C)c1ccccc1Cl,-12.3%,-15.4%,?,0.6%,26.1µM*,0.3%,7.1,?,7.08µM*
O=C1c2[nH]nc(-c3ccccc3O)c2C(c2cccc(OCc3ccccc3)c2)N1CCCO (configuration not stated),-1.5%,5.9%,.,.,44.7µM*,65.0%,-11.4,?,39.8µM*
COc1ccc(-n2c(-c3ccc(Cl)cc3Cl)n[nH]c2=S)c(OC)c1,-1.1%,-20.8%,1.0%,0.5%,46.5µM*,-10.5%,-8.4,1.9%,-7.8%
Cc1cc(C)cc(N(CC(=O)NC2CCCCC2)C(=O)c2ccc(C)s2)c1,8.2%,9.8%,2.7%,.,?,?,3.1,1.7%,20µM*
CCCCCCCCCCCCCCCCCCN(CCCCCCCCCCCCCCCCCC)c1ccccc1,6.9%,22.3%,.,.,.,.,.,.,.
CN(C)c1ccc(C(=O)c2ccc(O)cc2O)cc1,-9.1%,7.1%[57.1 µM],-14.3%,-0.3%,5.7%,-12.9%,.,.,.
N=c1c(S(=O)(=O)c2ccccc2)cc2c(=O)n3ccccc3nc2n1CC1CCCO1 (configuration not stated),110.9%,38.0%[57.1 µM],10.0%,-0.2%,?,28.9%,-1.7,8.1%,35.5µM*
Brc1ccc(-c2csc(NNC3=NCCCCC3)n2)cc1,-5.5%,10.3%,5.4%,0.9%,26.1µM*,-18.8%,1.8,37.6%,?
O=C(O)c1[nH]c2ccccc2c1C(c1cc(Br)ccc1O)c1c(C(=O)O)[nH]c2ccccc12,1.4%,-6.6%,-10.1%,-4.1%,41.4µM*,-8.8%,10.8,70.8µM*,25.1µM*
O=C(Nc1ccc(Cl)cc1Cl)c1cc(S(=O)(=O)N2CCN(c3ccccc3F)CC2)ccc1F,-1.0%[57.1 µM],21.0%[57.1 µM],.,.,11.1%,4.6%,.,.,.
Cc1ccc(C(=O)N2CCc3cc(CNS(=O)(=O)c4cccs4)ccc32)cc1,5.3%[57.1 µM],24.7%[57.1 µM],.,.,-5.2%,-2.3%,.,.,.
O=C(CCl)c1ccc2c(c1)CCN2C(=O)C1CCCCC1,-4.1%,?,-0.4%,0.5%,?,-15.5%,0.2,8.2%,39.8µM*
O=C(CN1C(=O)COc2ccc(S(=O)(=O)N3CCCCCC3)cc21)Nc1cccc(Cl)c1,0.0%,26.6%,.,.,?,-6.8%,-0.6,5.4%,?
Cc1ccccc1C(C(=O)NC1CCCC1)N(C(=O)Cc1cccs1)c1ccc2c(c1)OCCO2 (configuration not stated),-0.6%,23.1%,2.8%,.,6.56µM*,-14.3%,3.4,-0.3%,3.98µM*
COc1ccc(-c2oc(NC(=O)CCl)c(C#N)c2-c2ccc(OC)cc2)cc1,-20.1%[11.4 µM],-64.5%[57.1 µM],2.7%,-6.9%,29.3µM*,?,9.6,79.4µM*,8.91µM*
COc1ccccc1N(C(=O)c1snc(C(N)=O)c1N)C(C(=O)NCc1ccccc1)c1ccc(O)cc1 (configuration not stated),31.5%,35.0%,-0.1%,-1.2%,58.5µM*,3.0%,6.2,-1.5%,22.4µM*

# Screens deposited in PubChem BioAssay by National Center for Advancing Translational Sciences (NCATS).
